Reference: ChEMBL document CHEMBL3988442, “University of Dundee, Small-Polar-MMV Screening Library” (2021)

Biological target: T1, Aspartate--tRNA(Asp/Asn) ligase (Mycobacterium tuberculosis (strain ATCC 25618 / H37Rv)) (UniProt P9WFW3); also: in the data most compounds retested in dose-response had high values
T1 sequence (whole entry): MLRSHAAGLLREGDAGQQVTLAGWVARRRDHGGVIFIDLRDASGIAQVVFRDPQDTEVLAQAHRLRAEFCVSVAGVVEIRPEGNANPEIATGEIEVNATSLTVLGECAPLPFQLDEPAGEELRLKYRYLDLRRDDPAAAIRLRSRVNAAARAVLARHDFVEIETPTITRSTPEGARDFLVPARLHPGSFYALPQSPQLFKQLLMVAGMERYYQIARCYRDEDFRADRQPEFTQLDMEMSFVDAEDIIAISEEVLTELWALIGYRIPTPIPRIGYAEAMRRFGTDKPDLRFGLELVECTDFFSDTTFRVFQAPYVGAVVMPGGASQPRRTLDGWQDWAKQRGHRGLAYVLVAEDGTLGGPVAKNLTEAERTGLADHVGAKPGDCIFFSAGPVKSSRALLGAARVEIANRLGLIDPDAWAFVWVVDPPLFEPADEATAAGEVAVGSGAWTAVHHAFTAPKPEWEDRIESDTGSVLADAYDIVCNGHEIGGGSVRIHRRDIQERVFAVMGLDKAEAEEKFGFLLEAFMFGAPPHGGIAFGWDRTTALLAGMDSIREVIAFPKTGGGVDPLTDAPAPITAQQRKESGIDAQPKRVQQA
Assay: Assay for Asp RNA synthetase-1 from Mycobacterium tuberculosis
Type: functional
Parameters: scale not given: direction of the effect not stated beside the values
Conditions: 30 µM

| SMILES | Percent Effect [%] |
| --- | --- |
| Cc1cc(NCc2cc3n(n2)CCCN(C(=O)N(C)C)C3)ncn1 | 0.54 |
| CC(C)n1cc(CN2CCCN(C(=O)c3ccc[nH]3)CC2)cn1 | -3.14 |
| Cc1cccc(-c2nc(C)nn2CC(=O)NC2CCCC2)c1 | -5.28 |
| CCc1ncc2c(n1)CN(Cc1nc(C)c(C)o1)CC2 | 0.259 |
| CC(C)c1noc(C(C)N2CCN(Cc3ccco3)CC2)n1 (stereo not given) | 0.141 |
| O=C(NCCCOCC1CC1)Nc1cccnc1N1CCOCC1 | -1.34 |
| CC(C)(C)c1nnc(CN2CCCC2c2noc(C3CC3)n2)o1 (stereo not given) | 0.758 |
| Cc1noc([C@@H]2CC[C@@H]3[C@@H](CCN3S(=O)(=O)c3cccnc3)O2)n1 | 0.127 |
| Fc1ccc(OCCCN2CCOC(Cn3cncn3)C2)cc1 (stereo not given) | -6.13 |
| Cc1nccc(CN2CCC(c3nnsc3S(C)(=O)=O)CC2)n1 | -0.313 |
| CN1CCN(c2nc(O)c3c(-c4ccccn4)ccnc3n2)CC1 | -3.26 |
| O=C(c1cnccn1)N1CCN(Cc2ccncc2)c2ncccc2C1 | 0.815 |
| Cc1cc(CN(C)C(=O)c2ccc(Cl)c(S(C)(=O)=O)c2)no1 | -2.25 |
| c1cnc(N2CCC3(CCN(CC4CC4)CC3)CC2)nc1 | 0.564 |
| Cc1ccc(CN2C[C@@H]3COC[C@@H](NS(C)(=O)=O)[C@@H]3C2)o1 | 1.98 |
| CCc1nc(CN(C)C2CCN(Cc3ccc(C#N)cc3F)C2)no1 (stereo not given) | -1.38 |
| CN(C)C(=O)N1CCN(Cc2ccccc2)[C@@H]2CS(=O)(=O)C[C@@H]21 | 0.569 |
| CN1Cc2c(C(=O)Nc3cccnc3)ncn2-c2ccccc2S1(=O)=O | -2.67 |
| COc1ccc(-c2csc(N)c2C#N)cc1OC | 3.46 |
| CCC1CN(C(=O)Nc2cnc3c(cnn3C(C)C)c2)CCO1 (stereo not given) | 0.932 |

| SMILES | Percent Effect [%] |
| --- | --- |
| N#Cc1ccccc1OCCN1CCn2c(nnc2C2CC2)C1 | -1.13 |
| Cc1ccc(N2CCC3(CC2)CC(OCC(=O)N(C)C)CO3)nn1 (stereo not given) | -2.52 |
| COCCn1ccc(=O)c(OCC(=O)Nc2ccccc2)c1C | -0.61 |
| CCC1=N[C@@]2(CC[C@@H]3CN(Cc4ccc(Cl)cc4)C[C@@H]32)C(=O)N1C | 3.65 |
| CCC(=O)N1CCC(c2nc3ccc(NC(C)C)cn3n2)CC1 | -3.11 |
| CCOc1ccccc1OC1CCN(C(=O)c2ccc(=O)[nH]n2)CC1 | -5.79 |
| O=C(NCCOc1ccc2c(c1)OCO2)C1CC(=O)N(CC2CC2)C1 (stereo not given) | 4.55 |
| O=C(c1ccnnc1)N1C[C@@H](OCC2CCOCC2)[C@H]2OCCC[C@H]21 | -5.57 |
| CC(=O)N(Cc1noc(C)n1)C1CCN(Cc2ccncc2Cl)C1 (stereo not given) | 1.27 |
| Cc1cc(N2CCCN(C(=O)Cc3ccc(O)c(Cl)c3)CC2)ccn1 | 1.92 |
| Cc1cnn(CC2CN(CC(=O)NCc3ccccn3)CCO2)c1 (stereo not given) | -8.24 |
| COCCCN1CCc2cncnc2C1 | 10.5 |
| Cc1ccc(N2CCCc3sc(C(=O)NCc4cccnc4)nc32)nn1 | -2.44 |
| Cc1nn(C)c(N(C)C)c1CNCc1ccccc1Cn1cncn1 | -4.47 |
| Cc1cc(C)n(CC2CN(Cc3cccc(C(N)=O)c3)CCO2)n1 (stereo not given) | -8.8 |
| Cc1cnc2n(c1=O)CC(C(=O)NC1CC1)CS2 (stereo not given) | -3.65 |
| Cc1ccc(N(CC(=O)c2ccc(Br)cc2)C2=NCCCCC2)cc1 | 0.479 |
| Cc1ccc(C(=O)NCC2(O)CCOCC2)cc1Br | -1.3 |
| Cc1ccc2cnn(CCC(=O)NCc3c(C)nn(C)c3C)c2c1 | 8.17 |
| CNc1cc(N2CCCC2CNCc2c[nH]nc2C(C)(C)C)ncn1 (stereo not given) | 1.25 |

Biological target: Shiga toxin 2 (Escherichia coli O157:H7) (UniProt P09385+P09386)
Assay: E. coli 0.157:H7 Shiga Toxin SOP - stx2 screening assay
Type: functional
Parameters: scale not given: direction of the effect not stated beside the values
Conditions: 30 µM

| SMILES | Percent Effect [%] |
| --- | --- |
| Cc1cc(NCc2cc3n(n2)CCCN(C(=O)N(C)C)C3)ncn1 | -3.81 |
| CC(C)n1cc(CN2CCCN(C(=O)c3ccc[nH]3)CC2)cn1 | -5.02 |
| Cc1cccc(-c2nc(C)nn2CC(=O)NC2CCCC2)c1 | -29.1 |
| CCc1ncc2c(n1)CN(Cc1nc(C)c(C)o1)CC2 | -23.6 |
| CC(C)c1noc(C(C)N2CCN(Cc3ccco3)CC2)n1 (stereo not given) | 13.9 |
| O=C(NCCCOCC1CC1)Nc1cccnc1N1CCOCC1 | 4.93 |
| CC(C)(C)c1nnc(CN2CCCC2c2noc(C3CC3)n2)o1 (stereo not given) | 0.0549 |
| Cc1noc([C@@H]2CC[C@@H]3[C@@H](CCN3S(=O)(=O)c3cccnc3)O2)n1 | -18.4 |
| Fc1ccc(OCCCN2CCOC(Cn3cncn3)C2)cc1 (stereo not given) | -10.5 |
| Cc1nccc(CN2CCC(c3nnsc3S(C)(=O)=O)CC2)n1 | 5.72 |
| CN1CCN(c2nc(O)c3c(-c4ccccn4)ccnc3n2)CC1 | 7.03 |
| O=C(c1cnccn1)N1CCN(Cc2ccncc2)c2ncccc2C1 | -1.31 |
| Cc1cc(CN(C)C(=O)c2ccc(Cl)c(S(C)(=O)=O)c2)no1 | -3.87 |
| c1cnc(N2CCC3(CCN(CC4CC4)CC3)CC2)nc1 | 6.17 |
| Cc1ccc(CN2C[C@@H]3COC[C@@H](NS(C)(=O)=O)[C@@H]3C2)o1 | -1.23 |
| CCc1nc(CN(C)C2CCN(Cc3ccc(C#N)cc3F)C2)no1 (stereo not given) | 20.3 |
| CN(C)C(=O)N1CCN(Cc2ccccc2)[C@@H]2CS(=O)(=O)C[C@@H]21 | -3.78 |
| CN1Cc2c(C(=O)Nc3cccnc3)ncn2-c2ccccc2S1(=O)=O | 6.47 |
| COc1ccc(-c2csc(N)c2C#N)cc1OC | -24.5 |
| CCC1CN(C(=O)Nc2cnc3c(cnn3C(C)C)c2)CCO1 (stereo not given) | 13.4 |

| SMILES | Percent Effect [%] |
| --- | --- |
| N#Cc1ccccc1OCCN1CCn2c(nnc2C2CC2)C1 | -21.3 |
| Cc1ccc(N2CCC3(CC2)CC(OCC(=O)N(C)C)CO3)nn1 (stereo not given) | -23.3 |
| COCCn1ccc(=O)c(OCC(=O)Nc2ccccc2)c1C | -38 |
| CCC1=N[C@@]2(CC[C@@H]3CN(Cc4ccc(Cl)cc4)C[C@@H]32)C(=O)N1C | 3.45 |
| CCC(=O)N1CCC(c2nc3ccc(NC(C)C)cn3n2)CC1 | -40.8 |
| CCOc1ccccc1OC1CCN(C(=O)c2ccc(=O)[nH]n2)CC1 | 32.3 |
| O=C(NCCOc1ccc2c(c1)OCO2)C1CC(=O)N(CC2CC2)C1 (stereo not given) | 24.2 |
| O=C(c1ccnnc1)N1C[C@@H](OCC2CCOCC2)[C@H]2OCCC[C@H]21 | -14.6 |
| CC(=O)N(Cc1noc(C)n1)C1CCN(Cc2ccncc2Cl)C1 (stereo not given) | -3.88 |
| Cc1cc(N2CCCN(C(=O)Cc3ccc(O)c(Cl)c3)CC2)ccn1 | -29.5 |
| Cc1cnn(CC2CN(CC(=O)NCc3ccccn3)CCO2)c1 (stereo not given) | -5.07 |
| COCCCN1CCc2cncnc2C1 | -35.2 |
| Cc1ccc(N2CCCc3sc(C(=O)NCc4cccnc4)nc32)nn1 | -41.7 |
| Cc1nn(C)c(N(C)C)c1CNCc1ccccc1Cn1cncn1 | 10.9 |
| Cc1cc(C)n(CC2CN(Cc3cccc(C(N)=O)c3)CCO2)n1 (stereo not given) | -5.62 |
| Cc1cnc2n(c1=O)CC(C(=O)NC1CC1)CS2 (stereo not given) | 0.421 |
| Cc1ccc(N(CC(=O)c2ccc(Br)cc2)C2=NCCCCC2)cc1 | -13.7 |
| Cc1ccc(C(=O)NCC2(O)CCOCC2)cc1Br | 8.46 |
| Cc1ccc2cnn(CCC(=O)NCc3c(C)nn(C)c3C)c2c1 | -18.4 |
| CNc1cc(N2CCCC2CNCc2c[nH]nc2C(C)(C)C)ncn1 (stereo not given) | -11.5 |
